Test in all cases: DAPPL (digital affinity profiling via proximity ligation, sequencing); 10 mM Tris-HCl pH 7.5, 50 mM NaCl, 1 mM DTT, 4% glycerol, room temperature, 30 min; GST-TFs on glutathione beads, 16-mer random dsDNA library, 0.1% formaldehyde crosslink after washing; high values mean tight binding
Common to all, as to settings: protein: recombinant; tags: N-terminal GST; dsDNA, one strand shown

One assay has as its target T1, FLI1 (Homo sapiens, UniProt Q01543 1-452).
T1 sequence: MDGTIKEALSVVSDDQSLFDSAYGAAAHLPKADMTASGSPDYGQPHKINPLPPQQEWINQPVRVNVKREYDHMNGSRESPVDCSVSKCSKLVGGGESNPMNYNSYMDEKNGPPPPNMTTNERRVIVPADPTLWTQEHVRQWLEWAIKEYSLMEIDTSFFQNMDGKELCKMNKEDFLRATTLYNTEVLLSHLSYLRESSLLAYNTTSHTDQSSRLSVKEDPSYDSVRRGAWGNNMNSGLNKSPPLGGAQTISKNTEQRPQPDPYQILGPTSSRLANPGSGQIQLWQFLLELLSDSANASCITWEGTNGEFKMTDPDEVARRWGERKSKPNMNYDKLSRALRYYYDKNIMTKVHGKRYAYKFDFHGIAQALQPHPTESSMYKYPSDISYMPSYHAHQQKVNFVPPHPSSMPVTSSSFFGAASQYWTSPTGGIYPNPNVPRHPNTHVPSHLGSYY
The essentials: (§1)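 A tag-only sample was pooled with DNA-barcoded human transcription factors that had been expressed in yeast as GST fusions and captured on glutathione beads. The pools were incubated for 30 min at room temperature with 200 nmole of a random double-stranded 16-mer DNA library in Tris/NaCl/DTT/glycerol buffer, then washed, crosslinked with 0.1% formaldehyde, proximity-ligated (BsaI/T4 ligase, 1 h, 37 °C), PCR-amplified and sequenced on an Illumina NextSeq500. Binding signal is each hexamer's read frequency for a factor divided by its frequency for the tag-only sample.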

Another assay addresses T2, ELK1 (Homo sapiens, UniProt P19419 1-428).
T2 sequence: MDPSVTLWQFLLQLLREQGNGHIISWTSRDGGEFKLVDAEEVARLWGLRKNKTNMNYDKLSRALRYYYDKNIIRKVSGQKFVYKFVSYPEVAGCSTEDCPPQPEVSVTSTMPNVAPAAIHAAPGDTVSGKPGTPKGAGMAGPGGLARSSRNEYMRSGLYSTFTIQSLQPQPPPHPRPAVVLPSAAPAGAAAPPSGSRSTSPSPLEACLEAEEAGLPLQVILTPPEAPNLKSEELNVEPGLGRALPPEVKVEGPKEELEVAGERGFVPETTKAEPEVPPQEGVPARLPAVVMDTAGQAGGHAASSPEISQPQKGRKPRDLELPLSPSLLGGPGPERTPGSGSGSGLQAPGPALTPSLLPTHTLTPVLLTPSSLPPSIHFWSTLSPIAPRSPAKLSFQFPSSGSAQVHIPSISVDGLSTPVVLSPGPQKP
The essentials: as §1

Another assay has as its target T3, GABPA (Homo sapiens, UniProt Q06546 1-454).
T3 sequence: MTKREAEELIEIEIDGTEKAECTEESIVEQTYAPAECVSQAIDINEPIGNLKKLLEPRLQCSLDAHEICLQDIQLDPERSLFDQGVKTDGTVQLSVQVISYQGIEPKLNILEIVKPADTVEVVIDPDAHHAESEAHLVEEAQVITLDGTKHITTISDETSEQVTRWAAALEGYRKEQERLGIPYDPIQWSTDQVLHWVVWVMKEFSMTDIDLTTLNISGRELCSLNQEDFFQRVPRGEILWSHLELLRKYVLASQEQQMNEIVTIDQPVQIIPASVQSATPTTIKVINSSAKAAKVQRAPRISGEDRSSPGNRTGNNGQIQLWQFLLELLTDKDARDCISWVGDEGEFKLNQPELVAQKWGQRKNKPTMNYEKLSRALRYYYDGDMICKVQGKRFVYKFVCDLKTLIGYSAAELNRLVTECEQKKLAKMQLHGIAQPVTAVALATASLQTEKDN
The essentials: as §1

Another assay addresses T4, ERG (Homo sapiens, UniProt P11308 1-479).
T4 sequence: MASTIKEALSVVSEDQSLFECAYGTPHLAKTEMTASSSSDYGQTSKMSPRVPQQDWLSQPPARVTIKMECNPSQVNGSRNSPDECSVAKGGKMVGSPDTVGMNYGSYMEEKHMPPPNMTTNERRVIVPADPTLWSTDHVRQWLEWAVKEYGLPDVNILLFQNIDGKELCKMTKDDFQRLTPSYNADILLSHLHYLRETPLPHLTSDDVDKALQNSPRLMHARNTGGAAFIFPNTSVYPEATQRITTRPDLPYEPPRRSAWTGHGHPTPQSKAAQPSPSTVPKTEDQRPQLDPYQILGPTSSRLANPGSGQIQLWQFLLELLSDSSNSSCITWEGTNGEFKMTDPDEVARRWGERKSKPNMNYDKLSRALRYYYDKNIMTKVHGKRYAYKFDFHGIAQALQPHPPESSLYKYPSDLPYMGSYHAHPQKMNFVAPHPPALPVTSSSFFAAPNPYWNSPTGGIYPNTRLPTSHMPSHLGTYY
In outline: as §1

For the next assay, the target named is ELF1 (Homo sapiens, UniProt P32519 1-619). The essentials: as §1
The next assay has as its target SPIB (Homo sapiens, UniProt Q01892 1-262). The essentials: as §1
Another assay addresses ETV5 (Homo sapiens, UniProt P41161 1-510). In outline: as §1
For a further assay, the target named is T5, SPIC (Homo sapiens, UniProt Q8N5J4 1-248).
T5 sequence: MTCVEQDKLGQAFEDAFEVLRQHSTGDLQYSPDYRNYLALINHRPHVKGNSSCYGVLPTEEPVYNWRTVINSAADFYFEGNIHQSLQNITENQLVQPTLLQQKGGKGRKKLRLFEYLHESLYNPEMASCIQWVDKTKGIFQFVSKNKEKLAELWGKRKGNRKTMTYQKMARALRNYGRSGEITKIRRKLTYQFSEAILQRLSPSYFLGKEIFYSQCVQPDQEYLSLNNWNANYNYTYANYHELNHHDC
In outline:
as §1

Another assay has as its target ETV1 (Homo sapiens, UniProt P50549 1-477). In outline: as §1
For the next assay, the target named is T6, ERF (Homo sapiens, UniProt P50548 1-548).
T6 sequence: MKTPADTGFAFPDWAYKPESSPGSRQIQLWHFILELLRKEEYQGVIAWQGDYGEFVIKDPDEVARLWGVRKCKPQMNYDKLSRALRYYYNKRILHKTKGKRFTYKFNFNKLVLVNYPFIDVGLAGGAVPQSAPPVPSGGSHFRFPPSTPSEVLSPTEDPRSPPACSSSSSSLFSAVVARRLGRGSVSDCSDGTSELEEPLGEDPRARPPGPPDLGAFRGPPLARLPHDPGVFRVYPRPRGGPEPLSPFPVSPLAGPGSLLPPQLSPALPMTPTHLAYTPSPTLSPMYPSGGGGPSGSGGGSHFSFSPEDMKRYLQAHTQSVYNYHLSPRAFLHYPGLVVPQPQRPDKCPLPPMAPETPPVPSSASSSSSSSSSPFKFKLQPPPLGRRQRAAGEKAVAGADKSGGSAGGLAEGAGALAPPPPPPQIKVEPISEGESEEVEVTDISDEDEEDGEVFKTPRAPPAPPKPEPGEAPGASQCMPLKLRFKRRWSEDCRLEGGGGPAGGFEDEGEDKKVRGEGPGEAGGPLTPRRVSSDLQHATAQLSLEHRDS
The essentials: as §1

Another assay addresses T7, ETS2 (Homo sapiens, UniProt P15036 1-469).
T7 sequence: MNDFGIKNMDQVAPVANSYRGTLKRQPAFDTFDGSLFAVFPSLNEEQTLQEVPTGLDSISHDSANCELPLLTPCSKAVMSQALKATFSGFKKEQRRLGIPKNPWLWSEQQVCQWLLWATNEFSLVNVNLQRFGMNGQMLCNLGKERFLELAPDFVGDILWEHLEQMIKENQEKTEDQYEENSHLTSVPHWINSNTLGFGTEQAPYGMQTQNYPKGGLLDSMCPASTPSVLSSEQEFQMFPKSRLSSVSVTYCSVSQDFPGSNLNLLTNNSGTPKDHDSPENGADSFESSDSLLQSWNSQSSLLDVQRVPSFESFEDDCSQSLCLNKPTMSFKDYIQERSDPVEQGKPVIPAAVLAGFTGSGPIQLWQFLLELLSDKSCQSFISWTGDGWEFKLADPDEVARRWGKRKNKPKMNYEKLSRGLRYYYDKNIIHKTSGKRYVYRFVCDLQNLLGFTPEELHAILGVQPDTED
In outline:
as §1

The next assay addresses T8, SPDEF (Homo sapiens, UniProt O95238 1-335).
T8 sequence: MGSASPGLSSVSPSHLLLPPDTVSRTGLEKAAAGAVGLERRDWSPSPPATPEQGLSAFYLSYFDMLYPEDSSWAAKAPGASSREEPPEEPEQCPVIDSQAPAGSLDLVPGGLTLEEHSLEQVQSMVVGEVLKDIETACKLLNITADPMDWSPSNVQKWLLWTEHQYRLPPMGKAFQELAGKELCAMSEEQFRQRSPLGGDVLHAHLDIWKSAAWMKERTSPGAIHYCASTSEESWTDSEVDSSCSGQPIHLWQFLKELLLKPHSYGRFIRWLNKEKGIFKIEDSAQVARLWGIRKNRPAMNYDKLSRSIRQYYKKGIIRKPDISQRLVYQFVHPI
In outline: as §1

The target of a further assay is T9, EHF (Homo sapiens, UniProt Q9NZC4 1-300).
T9 sequence: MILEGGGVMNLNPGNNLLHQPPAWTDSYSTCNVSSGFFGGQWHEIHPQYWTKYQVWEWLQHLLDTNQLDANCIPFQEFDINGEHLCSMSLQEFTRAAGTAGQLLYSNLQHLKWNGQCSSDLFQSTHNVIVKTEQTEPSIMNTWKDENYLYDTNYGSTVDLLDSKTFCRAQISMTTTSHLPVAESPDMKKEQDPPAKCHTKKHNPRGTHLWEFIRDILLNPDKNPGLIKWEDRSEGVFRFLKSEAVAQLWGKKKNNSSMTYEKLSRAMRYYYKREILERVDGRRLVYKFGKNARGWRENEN
In outline: as §1

A further assay deals with ELF4 (Homo sapiens, UniProt Q99607 1-663). The essentials:
as §1

The target of the next assay is T10, ELF5 (Homo sapiens, UniProt Q9UKW6-2 1-255).
T10 sequence: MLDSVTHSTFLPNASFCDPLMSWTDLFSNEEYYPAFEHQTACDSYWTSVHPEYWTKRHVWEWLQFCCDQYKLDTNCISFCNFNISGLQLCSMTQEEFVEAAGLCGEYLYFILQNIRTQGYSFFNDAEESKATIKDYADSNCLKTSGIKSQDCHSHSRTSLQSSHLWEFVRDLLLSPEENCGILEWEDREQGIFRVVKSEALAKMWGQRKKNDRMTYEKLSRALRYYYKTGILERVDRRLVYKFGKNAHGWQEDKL
The essentials: as §1

The target in a further assay is T11, ETV3 (Homo sapiens, UniProt P41162-2 1-143).
T11 sequence: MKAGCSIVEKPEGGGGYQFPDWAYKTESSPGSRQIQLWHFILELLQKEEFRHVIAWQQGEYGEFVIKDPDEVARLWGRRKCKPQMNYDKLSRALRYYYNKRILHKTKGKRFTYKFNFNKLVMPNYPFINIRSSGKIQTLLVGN
The essentials: as §1

SPIB, sequence (Q01892 whole entry): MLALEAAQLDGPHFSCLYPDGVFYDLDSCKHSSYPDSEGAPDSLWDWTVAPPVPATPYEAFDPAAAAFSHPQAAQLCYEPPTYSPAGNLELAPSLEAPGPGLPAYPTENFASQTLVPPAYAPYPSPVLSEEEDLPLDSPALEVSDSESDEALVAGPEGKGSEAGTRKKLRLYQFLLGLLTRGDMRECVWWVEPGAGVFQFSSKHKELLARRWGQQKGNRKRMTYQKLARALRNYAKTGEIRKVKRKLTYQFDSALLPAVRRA
ETV5, sequence (P41161 whole entry): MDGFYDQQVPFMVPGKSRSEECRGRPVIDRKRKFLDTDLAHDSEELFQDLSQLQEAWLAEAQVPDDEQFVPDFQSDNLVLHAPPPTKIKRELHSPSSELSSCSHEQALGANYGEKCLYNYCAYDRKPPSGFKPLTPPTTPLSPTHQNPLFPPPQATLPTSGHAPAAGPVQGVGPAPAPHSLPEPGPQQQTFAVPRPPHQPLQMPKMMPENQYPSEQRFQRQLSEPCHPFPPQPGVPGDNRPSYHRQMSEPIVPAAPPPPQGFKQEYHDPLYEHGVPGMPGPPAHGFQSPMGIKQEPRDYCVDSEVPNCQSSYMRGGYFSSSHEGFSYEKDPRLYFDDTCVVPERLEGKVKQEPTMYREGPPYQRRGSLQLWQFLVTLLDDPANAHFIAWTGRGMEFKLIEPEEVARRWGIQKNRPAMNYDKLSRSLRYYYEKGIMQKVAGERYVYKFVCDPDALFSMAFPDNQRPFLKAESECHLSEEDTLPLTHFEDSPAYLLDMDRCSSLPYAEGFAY
ELF1, sequence (P32519 whole entry): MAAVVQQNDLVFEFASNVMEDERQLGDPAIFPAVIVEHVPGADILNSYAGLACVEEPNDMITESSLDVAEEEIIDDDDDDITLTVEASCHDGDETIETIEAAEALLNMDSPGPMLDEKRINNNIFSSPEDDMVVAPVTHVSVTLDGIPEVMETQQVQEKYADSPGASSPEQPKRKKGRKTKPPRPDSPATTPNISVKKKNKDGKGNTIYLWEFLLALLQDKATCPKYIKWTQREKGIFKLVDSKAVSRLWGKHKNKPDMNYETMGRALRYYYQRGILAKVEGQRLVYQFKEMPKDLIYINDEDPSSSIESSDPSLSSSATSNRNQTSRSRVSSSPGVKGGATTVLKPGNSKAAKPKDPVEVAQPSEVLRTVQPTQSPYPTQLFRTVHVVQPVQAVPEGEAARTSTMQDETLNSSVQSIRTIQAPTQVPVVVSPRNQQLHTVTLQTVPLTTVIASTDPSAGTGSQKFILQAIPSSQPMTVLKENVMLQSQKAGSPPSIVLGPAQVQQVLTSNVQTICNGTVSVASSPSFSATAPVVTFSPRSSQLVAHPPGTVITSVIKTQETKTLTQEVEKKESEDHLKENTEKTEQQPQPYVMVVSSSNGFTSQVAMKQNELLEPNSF
ETV1, sequence (P50549 whole entry): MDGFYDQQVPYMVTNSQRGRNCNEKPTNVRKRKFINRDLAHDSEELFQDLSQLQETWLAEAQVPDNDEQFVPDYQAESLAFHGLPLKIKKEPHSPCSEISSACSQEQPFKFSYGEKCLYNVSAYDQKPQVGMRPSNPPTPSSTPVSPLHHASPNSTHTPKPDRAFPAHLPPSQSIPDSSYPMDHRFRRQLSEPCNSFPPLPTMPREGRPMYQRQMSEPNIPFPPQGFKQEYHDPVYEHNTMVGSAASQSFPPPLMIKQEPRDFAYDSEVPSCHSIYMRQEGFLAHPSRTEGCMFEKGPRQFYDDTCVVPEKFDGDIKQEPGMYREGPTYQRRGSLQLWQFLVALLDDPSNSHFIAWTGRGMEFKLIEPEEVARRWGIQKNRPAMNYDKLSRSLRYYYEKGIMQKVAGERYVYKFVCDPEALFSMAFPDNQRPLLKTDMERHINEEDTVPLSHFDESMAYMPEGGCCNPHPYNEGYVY
ELF4, sequence (Q99607 whole entry): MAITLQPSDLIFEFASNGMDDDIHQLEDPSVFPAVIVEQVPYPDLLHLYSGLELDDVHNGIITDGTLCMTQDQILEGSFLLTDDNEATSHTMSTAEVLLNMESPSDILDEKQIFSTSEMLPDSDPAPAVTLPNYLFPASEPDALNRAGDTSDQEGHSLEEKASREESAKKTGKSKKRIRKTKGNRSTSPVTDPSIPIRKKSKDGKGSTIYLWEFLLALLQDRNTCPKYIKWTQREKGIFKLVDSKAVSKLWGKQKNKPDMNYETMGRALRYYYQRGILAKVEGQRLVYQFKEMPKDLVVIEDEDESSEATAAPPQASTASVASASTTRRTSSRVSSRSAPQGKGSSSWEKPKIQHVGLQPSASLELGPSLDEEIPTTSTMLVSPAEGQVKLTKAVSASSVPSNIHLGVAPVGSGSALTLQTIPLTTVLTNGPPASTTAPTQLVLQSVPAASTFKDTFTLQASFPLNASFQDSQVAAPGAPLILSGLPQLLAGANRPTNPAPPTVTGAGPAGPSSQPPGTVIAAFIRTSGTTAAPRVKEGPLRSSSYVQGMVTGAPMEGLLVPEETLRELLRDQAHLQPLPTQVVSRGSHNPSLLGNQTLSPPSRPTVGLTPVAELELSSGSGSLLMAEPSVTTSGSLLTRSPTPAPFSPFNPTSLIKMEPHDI

Consider TGGTGG, for which the binding signal with FLI1 is 1.11 fold enrichment (6-mer frequency, TF over GST control); with ELK1 it was 1.01 fold enrichment (6-mer frequency, TF over GST control); with GABPA, 1.12 fold enrichment (6-mer frequency, TF over GST control); with ERG it was 1.1 fold enrichment (6-mer frequency, TF over GST control); in the assay with ELF1, 1.03 fold enrichment (6-mer frequency, TF over GST control); with SPIB, 1.05 fold enrichment (6-mer frequency, TF over GST control). In addition, the binding signal with ETV5 was 1.03 fold enrichment (6-mer frequency, TF over GST control); in the assay with SPIC, 1.03 fold enrichment (6-mer frequency, TF over GST control); with ETV1, 1.04 fold enrichment (6-mer frequency, TF over GST control); in the assay with ERF, 1.1 fold enrichment (6-mer frequency, TF over GST control); with ETS2, 1.08 fold enrichment (6-mer frequency, TF over GST control); with SPDEF, 1.02 fold enrichment (6-mer frequency, TF over GST control).
In the case of CGGATC, the binding signal with FLI1 was 1.04 fold enrichment (6-mer frequency, TF over GST control); in the assay with GABPA, 1.04 fold enrichment (6-mer frequency, TF over GST control); with ERG it was 1.05 fold enrichment (6-mer frequency, TF over GST control); with EHF it was 1.02 fold enrichment (6-mer frequency, TF over GST control); in the assay with SPIB, 1.01 fold enrichment (6-mer frequency, TF over GST control); with ETV5, 1.03 fold enrichment (6-mer frequency, TF over GST control). Also, the binding signal is 1.02 fold enrichment (6-mer frequency, TF over GST control) with SPIC; 1.01 fold enrichment (6-mer frequency, TF over GST control) in the assay with ELF4; 1.67 fold enrichment (6-mer frequency, TF over GST control) with SPDEF; 1.05 fold enrichment (6-mer frequency, TF over GST control) with ELF5; 1.06 fold enrichment (6-mer frequency, TF over GST control) with ETV3.

Source of the values: publication PMC7862700, “An all-to-all approach to the identification of sequence-specific readers for epigenetic DNA modifications on cytosine”.
